Source: PubChem BioAssay AID504725 (Broad Institute, 2011)
Entries with a potency or affinity are not part of this list. Calls of active or inactive are those of the source. No rule for the calls is given here.

Biological target: KSHV LANA C-terminal domain (residues 932-1162) binding to LBS DNA (UniProt O40947)
Experiment: KSHV LANA DNA-binding disruption – biochemical, fluorescence polarization, cherry-picked samples, dose response (AID 504725)
Conditions: MBP-C-LANA / FAM-LBS DNA fluorescence polarization, percent change from plate compound-well median; series mostly up to 35 µM; activity change, negative = inhibition: at the top concentration

Activity change, negative = inhibition, inactive:
O=C(c1cnn2c(-c3ccccc3)cc(-c3ccccc3)nc12)N1CCN(Cc2ccccc2)CC1 -0.43%, COc1ccc(C)cc1NC(=O)C(OC(=O)c1cnccn1)c1ccccc1 (stereo not drawn) -8.66%, CC1CCCN(C(=O)C(=O)c2cn(CC(=O)N3CCCCCC3)c3ccccc23)C1 (stereo not drawn) -6.83%, CCc1ccc(C2CC(c3cccc(Cl)c3)n3nc(N)nc3N2)cc1 (stereo not drawn) 2.28%, O=C(O)c1cccc(-n2cccc2/C=C/[N+](=O)[O-])c1 -14.2%, COc1ccc(-c2csc(NC(=O)CSc3nc(C)nc4sc(C(=O)O)c(C)c34)n2)cc1 -5.52%, Cc1ccc(CSc2ncnc3onc(C)c23)cc1 -2.54%, Cn1c(Cl)c(C(=O)Nc2ccc(Cl)cc2)c2ccccc21 1.43%, Cc1cccc(-c2nsc(SCC(=O)Nc3nccs3)n2)c1 2.95%, O=C(Cn1c2ccccc2c2nc3n(c(=O)c21)CCS3)Nc1ccccc1C(F)(F)F 0.798%, Cc1ccc(S(=O)(=O)/N=C/c2ccc(N(C)C)cc2)cc1 -1.14%, O=c1oc2ccccc2nc1/C=C(\O)c1ccc(Br)cc1 -14.8%, Cc1cc2c(N)cccc2nn1 -4.72%, CCc1noc(C)c1C(=O)N1CCCC(N2CCN(c3ccc(F)cc3)CC2)C1 (stereo not drawn) 0.418%, Cc1nnc(NC(=O)CN2C(=O)NC3(CCCC3)C2=O)s1 -0.511%, Cn1cc(C(=O)c2ccc(Cl)cc2Cl)cc1C(=O)N/N=C(\N)COc1ccccc1 -0.182%, CN1CCc2c(sc(NC(=O)c3ccc4ccccc4c3)c2C(N)=O)C1 6.69%, FC(F)(F)c1nnc(-c2ccccc2)nc1N1CCCC1 1.81%, CC(C)Cc1nc(SCC(=O)Nc2nnc(CC(C)C)s2)n[nH]1 1.85%, C=C1c2cccc(O)c2C(O)=C2C(=O)[C@]3(O)C(O)=C(C(N)=O)C(=O)[C@@H](N(C)C)[C@@H]3[C@@H](O)[C@H]12 -11.7%, CCN(CC)C(=O)C1c2ccccc2Oc2ccccc21 -2.59%, CC(=O)Nc1ccc(S(=O)(=O)Nc2ccccc2N2CCOCC2)cc1 -0.673%, CSC(=NS(=O)(=O)c1ccc(N)cc1)NS(=O)(=O)c1cccs1 -0.26%, O=C(C1CCCO1)N1CCN(c2ncccn2)CC1 (stereo not drawn) -1.29%, O=c1c2c(nc3cc(-c4ccc(F)cc4)[nH]n13)CCC2 3.74%, CCn1c(CN2CCCCC2)nc2cc(S(=O)(=O)N3CCCCC3)ccc21 2.61%, Cc1cc(C)n2nc(C(=O)OC(C)C(=O)c3cc(C)c(C)cc3C)nc2n1 (stereo not drawn) 0.75%, CCOC(=O)c1ccccc1Nc1cc(C)nc2nc(C)nn12 -0.772%, CSc1nc(SC(C)C(=O)O)c2c3c(sc2n1)COC(C)(C)C3 (stereo not drawn) -2.44%, Cc1ccc(OCC(=O)O/N=C(\N)Cc2ccc([N+](=O)[O-])cc2)cc1C -1.26%, COc1ccc(N=C2SC(CC(=O)Nc3ccccc3)C(=O)N2Cc2ccco2)cc1 (stereo not drawn) 0.033%, CCC(Sc1ncccc1C(=O)O)C(=O)N1CCCC1 (stereo not drawn) 3.51%, COc1cc(C(=O)O)cc(NC(=O)c2ccco2)c1OC -2.4%, N#CCCN(CCC#N)C(=O)C1c2ccccc2Oc2ccccc21 -7.45%, Oc1ccc(-c2nc3ccccn3c2NCc2ccco2)cc1 0.047%, NC(=S)COc1ccccc1 3.96%, COC(=O)c1ccccc1OCC(=O)N1CCN(c2ccc(Cl)cc2)CC1 0.64%, COc1ccc(C(=O)OCC(=O)NC2CC2)cc1S(=O)(=O)Nc1ccc(C)cc1 2.49%
